# NadD inh – NadD (S. aureus) enzyme inhibition. 0.78% of 360,000 active. purified NadD enzyme, colorimetric absorbance read-out. inhibition, % at 20 µM; in the data active = inhibition above about 26%
# B2AR ag – activates human beta-2 adrenergic receptor causing internalization; response, % (concentration not given with the values); 0.43% of 340,000 active; P07550; AID 504454; Am2.2-beta2AR cells, FAP receptor internalization, flow cytometry;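 active = response above a set limit, near 3 SD of response in nonfluorescent compounds, cut at about 42% in these data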
# Target sequence (P07550 whole entry, looked up): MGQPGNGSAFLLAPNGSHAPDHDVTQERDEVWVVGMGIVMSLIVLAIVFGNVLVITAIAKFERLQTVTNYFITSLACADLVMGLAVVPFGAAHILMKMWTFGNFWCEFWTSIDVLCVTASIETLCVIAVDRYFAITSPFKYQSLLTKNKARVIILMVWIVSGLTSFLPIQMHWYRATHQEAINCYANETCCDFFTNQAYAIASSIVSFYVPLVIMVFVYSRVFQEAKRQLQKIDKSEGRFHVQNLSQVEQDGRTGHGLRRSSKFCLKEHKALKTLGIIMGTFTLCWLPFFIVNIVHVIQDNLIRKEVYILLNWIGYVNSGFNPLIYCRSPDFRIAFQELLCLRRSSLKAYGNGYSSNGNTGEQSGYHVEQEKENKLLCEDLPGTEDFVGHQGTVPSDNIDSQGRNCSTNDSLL
# Granule exo inh – lytic granule exocytosis inhibition; 0.66% of 360,000 active; inhibition, % at 10 µM; TALL-104 LAMP-1 surface exposure, flow cytometry; cells stimulated with thapsigargin and PMA;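 active = inhibition above about 55%, limit read from the data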
# GRK2 aptamer HTS – human GRK2 inhibition via aptamer displacement; bead flow cytometry, FAM-aptamer displacement from GRK2; 0.59% of 330,000 active; AID 488847; inhibition of aptamer binding, % at 10 µM; P25098;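 active = inhibition of aptamer binding above 40%, roughly 3 SD of noise, on plates passing a quality check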;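 also: median bead fluorescence of bound FAM aptamer so fluorescent compounds give negative values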
# PP1 counter – blocks human PP1-alpha phosphatase, a PP5 counter-screen; purified PP1alpha, OMFP fluorescence; inhibition, % at 6.7 µM; 0.9% of 320,000 active;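 active = inhibition above the mean inhibition of all tested compounds plus 3 SD, computed separately for each screening campaign, cut at about 15% in these data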
# Starred values were filed as active, the others as inactive; . = not tested or not shown. A selection: hits, their analogues and other compounds. The true share with any hit is near 2.9%.
SMILES,NadD inh,B2AR ag,Granule exo inh,GRK2 aptamer HTS,PP1 counter
O=C1Nc2ccccc2N(C(=O)c2c(F)cccc2F)C1c1nc2ccccc2[nH]1 (configuration not stated),12,.,10,.,.
Cc1c(Cc2ccccc2)c(=O)oc2c(C)c(OCC(=O)NCc3ccccn3)ccc12,-5,45*,-2,0,-1
CCOC(=O)c1c2c3c(c(Cl)ccc3[nH]c1=O)C(=O)c1ccccc1-2,4,-94,92*,.,.
CC(=O)c1ccc(NC(=O)CN2C(=O)/C(=C/C(C)=C/c3ccccc3)SC2=S)cc1,31*,-3,-2,.,.
Cc1ccc(SCc2nc3ccccc3n2CC(=O)Nc2c(C)cccc2C)cc1,6,8,9,0,16*
Cc1ccc(S(=O)(=O)c2c(C)nn(-c3ccccc3)c2OC(=O)c2ccc(Br)o2)cc1,-2,5,5,3,-1
CCCCNC(=O)COC(=O)c1ccc(Cl)c(S(N)(=O)=O)c1,-4,0,2,0,-3
CCN(CC)CCOC(=O)c1cccc(OC)c1,-3,4,-1,1,-2
COc1ccc(N=N/C(=C\O)C(=O)c2cccs2)cc1,0,26,6,5,-5
COc1ccccc1Nc1nc(-c2c(C)[nH]c3ccccc23)cs1,22,-1,13,5,1
C#CCOCCOCCOCCNc1nc(N2CCN(C(=O)CCCCCCCCCCNC(=O)[C@H](CCCCN)n3cc(C[C@@H](C)CC)nn3)CC2)nc(N2CCN(C(=O)CCCCCCCCCCNC(=O)[C@H](CCCCN)n3cc(C[C@@H](C)CC)nn3)CC2)n1,48*,42*,-12,0,55*
CC(=O)Oc1ccc(C(=O)Nc2ccccc2NC(=O)c2ccc(OC(C)=O)cc2)cc1,-4,8,58*,0,3
CCCC(=O)N=c1sc2c(OC)ccc(OC)c2n1C,-5,4,2,0,-1
Cc1ccc(N=C2NC(=O)/C(=C/C=C/c3ccco3)S2)cc1,34*,12,4,6,7
Cc1ccc(C(=O)C2=C(O)C(=O)N(Cc3ccco3)C2c2cccc(Br)c2)o1 (configuration not stated),21,3,5,4,22*
NC(=O)CSc1nnc(-c2cccs2)n1Cc1ccco1,-9,-4,-4,0,-5
Cc1sc2ncnc(N3CCN(Cc4ccccc4)CC3)c2c1-c1ccccc1,-10,8,63*,0,3
O=C(NC(Cc1ccccc1)C(=O)O)/C(=C/c1ccc(F)cc1)NC(=O)c1ccccc1 (configuration not stated),1,1,-12,0,2
O=C(/C=C/c1ccc(-c2ccccc2[N+](=O)[O-])o1)c1ccc(F)cc1,2,2,80*,4,-1
O=S(=O)(/C(=C\c1ccc(C(F)(F)F)cc1)c1nc2ccccc2[nH]1)c1ccccc1,0,22,70*,.,.
N#Cc1c(N)nc(Sc2ccc(Cl)cc2)c(C#N)c1-c1ccccc1Cl,-2,-3,79*,0,-2
Cc1nn(-c2ccccc2)c(N2CCCC2)c1/C=N/NC(=O)c1cc2ccccc2cc1O,39*,8,8,66*,10
CCNC(=O)c1cccc(NC(=O)CN2C(=O)NC3(CCCCC3)C2=O)c1,-6,-2,5,.,.
CC1=NN(c2nc(N)nc(/C(C#N)=C/c3ccc([N+](=O)[O-])o3)n2)C(C)(C)C1,13,-714,83*,.,.
CC(C)N(CCCNC(=O)Cn1c(=O)c2cccn2c2ccccc21)Cc1ccccc1,-1,4,-14,0,-1
SMILES,NadD inh,B2AR ag,Granule exo inh,GRK2 aptamer HTS,PP1 counter
CCN(CC)c1ccc(NC(=O)COC(=O)/C=C/c2nc3ccccc3s2)cc1,1,18,-2,0,15*
CCCCC(=O)NC(c1ccccc1OC)c1ccc2cccnc2c1O (configuration not stated),5,5,2,0,15*
Cc1ccc2nc(Cl)c3nnnn3c2c1,4,87*,27,4,0
COc1ccc(-c2cc3nc(C)cc(N4CCN(C(=O)c5cccnc5)CC4)n3n2)cc1,2,.,-6,.,.
O=C(NCc1cccc(F)c1)C1CCN(C(=O)c2sccc2-n2cccc2)CC1,5,-3,-4,0,-2
CCCN(CCC)CCNC(=O)C1CCN(Cc2nc(-c3ccc(Cl)cc3)oc2C)CC1,-6,20,29,96*,-3
CC(C)(C)c1ccc(OCCC(=O)Nc2cccc(S(=O)(=O)N3CCCCC3)c2)cc1,-7,-19,0,6,16*
